Results: PubChem BioAssay (NCI)
The panel holds about 83,000 compounds, 20% with a hit somewhere; the sample as a whole holds those more often.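 The test compound was applied at a single concentration to cells in 96-well plates for 48 hours, and percent growth was recorded.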 Active and inactive are the calls of the source. How the source made its calls: active means growth percent below 10; inactive means the rest.

What was measured:
Assay in all cases: NCI-60 one-dose screen, 48 h (100 = growth as untreated, 0 = no growth, -100 = all killed)
Details in all cases: 10 µM unless noted
HCT-15 colon = test system: HCT-15 colon
HT29 colon = test system: HT29 colon
SNB-75 CNS = test system: SNB-75 CNS
SNB-19 CNS = test system: SNB-19 CNS
U251 CNS = test system: U251 CNS
PC-3 prostate = test system: PC-3 prostate
SK-MEL-5 melanoma = test system: SK-MEL-5 melanoma
UACC-62 melanoma = test system: UACC-62 melanoma
LOX IMVI melanoma = test system: LOX IMVI melanoma
SK-MEL-28 melanoma = test system: SK-MEL-28 melanoma
SK-MEL-2 melanoma = test system: SK-MEL-2 melanoma
EKVX NSCLC = test system: EKVX NSCLC
SN12C renal = test system: SN12C renal
UO-31 renal = test system: UO-31 renal
TK-10 renal = test system: TK-10 renal
ACHN renal = test system: ACHN renal
CAKI-1 renal = test system: CAKI-1 renal
A498 renal = test system: A498 renal
CCRF-CEM leukemia = test system: CCRF-CEM leukemia
MOLT-4 leukemia = test system: MOLT-4 leukemia

Measured: growth

O=C(N/N=C/c1ccc(Cl)cc1)c1[nH]c2ccc(Cl)cc2c1-c1ccccc1
active: SK-MEL-5 melanoma -36.6% | SK-MEL-2 melanoma -9.34%
inactive: HCT-15 colon 11.2% | HT29 colon 19.4% | SNB-75 CNS 70.5% | SNB-19 CNS 15.1% | U251 CNS 10.4% | PC-3 prostate 17.2% | UACC-62 melanoma 30.7% | LOX IMVI melanoma 19% | SK-MEL-28 melanoma 93.3% | EKVX NSCLC 40.7% | SN12C renal 28.1% | UO-31 renal 24.7% | TK-10 renal 51.8% | ACHN renal 28.4% | CAKI-1 renal 20.9% | A498 renal 36.2% | CCRF-CEM leukemia 19.3% | MOLT-4 leukemia 33.7%

COC(=O)CC[C@@H]1O[C@@H](c2cccc(C(F)(F)F)c2)[C@@H](O)[C@H]1O
inactive: HCT-15 colon 101% | HT29 colon 97.8% | SNB-75 CNS 92.5% | SNB-19 CNS 107% | U251 CNS 102% | PC-3 prostate 97.8% | SK-MEL-5 melanoma 98% | UACC-62 melanoma 104% | LOX IMVI melanoma 97.4% | SK-MEL-28 melanoma 105% | SK-MEL-2 melanoma 103% | EKVX NSCLC 97.7% | SN12C renal 106% | UO-31 renal 92.9% | TK-10 renal 98.9% | ACHN renal 103% | CAKI-1 renal 94% | A498 renal 106% | CCRF-CEM leukemia 109%

CNc1nnc2n(-c3ccccc3)c(=O)c3cnn(-c4ccccc4)c3n12
inactive: HCT-15 colon 76.2% | HT29 colon 51.3% | SNB-75 CNS 73.1% | SNB-19 CNS 110% | U251 CNS 71.4% | PC-3 prostate 62.7% | SK-MEL-5 melanoma 100% | UACC-62 melanoma 95.4% | LOX IMVI melanoma 82.6% | SK-MEL-28 melanoma 103% | SK-MEL-2 melanoma 82% | EKVX NSCLC 90.4% | SN12C renal 104% | UO-31 renal 81.3% | TK-10 renal 79.9% | ACHN renal 88.8% | CAKI-1 renal 81% | A498 renal 71.7% | CCRF-CEM leukemia 85.8%

C=CC[Se]C(=O)Cc1c(C)n(C(=O)c2ccc(Cl)cc2)c2ccc(OC)cc12
active: HCT-15 colon 6.96% | HT29 colon 9.35% | SNB-75 CNS -68.6% | SNB-19 CNS -46% | U251 CNS -58.7% | PC-3 prostate -36% | SK-MEL-5 melanoma -69.7% | UACC-62 melanoma -66.1% | LOX IMVI melanoma 7.91% | SK-MEL-28 melanoma -16% | SK-MEL-2 melanoma 8.51% | EKVX NSCLC -62.6% | SN12C renal -30.4% | UO-31 renal -80% | TK-10 renal -33.5% | ACHN renal -61% | CAKI-1 renal -59.3% | A498 renal -28.1%
inactive: CCRF-CEM leukemia 10.5%

Cc1ccccc1/C=C/C(=O)c1cccc(OCCCCOc2cccc(C(=O)/C=C/c3ccccc3C)c2)c1
inactive: HCT-15 colon 84.6% | HT29 colon 86.8% | SNB-75 CNS 90.9% | SNB-19 CNS 93.5% | U251 CNS 93% | PC-3 prostate 100% | SK-MEL-5 melanoma 101% | UACC-62 melanoma 74.8% | LOX IMVI melanoma 95.9% | SK-MEL-28 melanoma 95.2% | SK-MEL-2 melanoma 103% | EKVX NSCLC 94.6% | SN12C renal 90.7% | UO-31 renal 80.7% | TK-10 renal 101% | ACHN renal 101% | CAKI-1 renal 86% | A498 renal 86% | CCRF-CEM leukemia 104% | MOLT-4 leukemia 94.5%

CN(C)Cc1ccc(O)c(C(=O)O)c1
inactive: HCT-15 colon 107% | HT29 colon 107% | SNB-75 CNS 108% | SNB-19 CNS 109% | U251 CNS 93.3% | PC-3 prostate 105% | SK-MEL-5 melanoma 108% | UACC-62 melanoma 104% | LOX IMVI melanoma 99.4% | SK-MEL-28 melanoma 119% | SK-MEL-2 melanoma 124% | EKVX NSCLC 101% | SN12C renal 109% | UO-31 renal 96.4% | TK-10 renal 70.7% | ACHN renal 101% | CAKI-1 renal 92.8% | A498 renal 104% | CCRF-CEM leukemia 103%

COc1cc(-c2csc(NC(=O)c3ccc(N4CCOCC4)c(C(F)(F)F)c3)n2)cc(OC)c1OC
active: SK-MEL-5 melanoma -6.45% | UACC-62 melanoma -6.31%
inactive: HCT-15 colon 11% | HT29 colon 43.2% | SNB-75 CNS 57.2% | SNB-19 CNS 62.6% | U251 CNS 47.3% | PC-3 prostate 11% | LOX IMVI melanoma 23.1% | SK-MEL-28 melanoma 36.6% | SK-MEL-2 melanoma 23% | EKVX NSCLC 33.7% | SN12C renal 48.9% | UO-31 renal 15.4% | TK-10 renal 64.5% | ACHN renal 21.6% | CAKI-1 renal 36.4% | A498 renal 56.7% | CCRF-CEM leukemia 14.2%

CCC(C)(C)C(=O)O[C@H]1C[C@@H](C)C=C2C=C[C@H](C)[C@H](CC[C@@H]3CC(SCCN)CC(=O)O3)[C@H]21 (some centres undefined)
inactive: HCT-15 colon 100% | HT29 colon 75% | SNB-75 CNS 95.5% | SNB-19 CNS 93% | U251 CNS 87.5% | PC-3 prostate 44.3% | SK-MEL-5 melanoma 89.4% | UACC-62 melanoma 84.3% | LOX IMVI melanoma 75.8% | SK-MEL-28 melanoma 102% | SK-MEL-2 melanoma 91.1% | EKVX NSCLC 105% | SN12C renal 77% | UO-31 renal 68.6% | TK-10 renal 92.1% | ACHN renal 95.8% | CAKI-1 renal 83.9% | A498 renal 90.3% | CCRF-CEM leukemia 12.1%

O=C(Nc1ccccc1)Nc1ncnc2c1ncn2-c1ccc(Cl)cc1
inactive: HCT-15 colon 79% | HT29 colon 80.4% | SNB-75 CNS 44.3% | SNB-19 CNS 97.1% | U251 CNS 77.6% | PC-3 prostate 104% | SK-MEL-5 melanoma 94.9% | UACC-62 melanoma 89.3% | LOX IMVI melanoma 91.9% | SK-MEL-28 melanoma 95.5% | SK-MEL-2 melanoma 107% | EKVX NSCLC 86.7% | SN12C renal 63.1% | UO-31 renal 70.3% | TK-10 renal 58.9% | ACHN renal 69.5% | CAKI-1 renal 93.9% | A498 renal 91% | CCRF-CEM leukemia 94.2% | MOLT-4 leukemia 84.2%

COC(=O)c1c(C)nc(C)c2c1C(=O)C(Br)=C(NCc1ccccc1)C2=O
active: HT29 colon 6.01% | SK-MEL-5 melanoma -96.5% | UACC-62 melanoma -10.8% | LOX IMVI melanoma 6.45% | SN12C renal 8.24%
inactive: HCT-15 colon 11.6% | SNB-75 CNS 100% | SNB-19 CNS 41.7% | U251 CNS 20.1% | PC-3 prostate 16.1% | SK-MEL-28 melanoma 56.4% | SK-MEL-2 melanoma 27.2% | EKVX NSCLC 17% | UO-31 renal 46.1% | TK-10 renal 86.6% | ACHN renal 36.9% | CAKI-1 renal 51.8% | A498 renal 88.6% | CCRF-CEM leukemia 25.5% | MOLT-4 leukemia 13.6%

CC(C)=CC(=O)OCC(=O)O[C@@H]1C[C@]2(C(C)C)O[C@@]1(C)[C@@H]1CC[C@@H](C)[C@H]1[C@@H]2OC(=O)/C=C/c1ccccc1
inactive: HCT-15 colon 86.8% | HT29 colon 85.8% | SNB-75 CNS 88.7% | SNB-19 CNS 99.3% | U251 CNS 81.8% | PC-3 prostate 63.7% | SK-MEL-5 melanoma 90.5% | UACC-62 melanoma 78.5% | LOX IMVI melanoma 86.9% | SK-MEL-28 melanoma 103% | SK-MEL-2 melanoma 89% | EKVX NSCLC 84.1% | SN12C renal 39.8% | TK-10 renal 95.5% | CAKI-1 renal 12.8% | CCRF-CEM leukemia 78.4% | MOLT-4 leukemia 79.1%
active: UO-31 renal -64.7% | ACHN renal 4.57% | A498 renal -79.2%

COc1ccc(Nc2nnc(-c3ccc(OC)c(OC)c3)o2)cc1
inactive: HCT-15 colon 80.3% | HT29 colon 90.9% | SNB-75 CNS 97.5% | SNB-19 CNS 97.5% | U251 CNS 93% | PC-3 prostate 70.7% | SK-MEL-5 melanoma 89% | UACC-62 melanoma 90.2% | LOX IMVI melanoma 59.2% | SK-MEL-28 melanoma 106% | SK-MEL-2 melanoma 90.5% | EKVX NSCLC 89.8% | SN12C renal 97.8% | UO-31 renal 55.3% | TK-10 renal 114% | ACHN renal 82.8% | CAKI-1 renal 89% | A498 renal 94.8% | CCRF-CEM leukemia 86.8% | MOLT-4 leukemia 91.3%

N#Cc1c(-c2ccc(Cl)cc2)c(C#N)c2c(C#N)c(N)nn2c1N
inactive: HCT-15 colon 88.2% | HT29 colon 83.3% | SNB-75 CNS 74.8% | SNB-19 CNS 88.2% | U251 CNS 87.9% | PC-3 prostate 65.2% | SK-MEL-5 melanoma 87.9% | UACC-62 melanoma 72.9% | LOX IMVI melanoma 76.6% | SK-MEL-28 melanoma 99.3% | SK-MEL-2 melanoma 93.1% | EKVX NSCLC 68.3% | SN12C renal 87.8% | UO-31 renal 67.1% | TK-10 renal 83.8% | ACHN renal 87.7% | CAKI-1 renal 71.6% | A498 renal 78.2% | CCRF-CEM leukemia 73.9% | MOLT-4 leukemia 79.4%

S=c1sc2c(Cl)nc(-c3cccnc3)nc2n1-c1ccccc1
active: HCT-15 colon -32.6% | HT29 colon -53.8% | U251 CNS 7.95% | PC-3 prostate 1.75% | UACC-62 melanoma -10.2% | LOX IMVI melanoma -52% | SK-MEL-28 melanoma -58.2% | SN12C renal 2% | UO-31 renal -85.6% | ACHN renal -6.92% | CCRF-CEM leukemia -31.7% | MOLT-4 leukemia -41.5%
inactive: SNB-75 CNS 57.1% | SNB-19 CNS 25.2% | SK-MEL-5 melanoma 76.3% | SK-MEL-2 melanoma 21.6% | EKVX NSCLC 89.6% | TK-10 renal 90.2% | CAKI-1 renal 73.9% | A498 renal 92%

CC1=NC2=Nn3c(c4cnn(-c5ccccc5)c4n/c3=N\N)NN2C(c2ccccc2)=C1
inactive: HCT-15 colon 99% | HT29 colon 98.6% | SNB-75 CNS 67% | SNB-19 CNS 98.4% | U251 CNS 99% | PC-3 prostate 90.5% | SK-MEL-5 melanoma 91% | UACC-62 melanoma 77.6% | LOX IMVI melanoma 92% | SK-MEL-28 melanoma 102% | SK-MEL-2 melanoma 101% | EKVX NSCLC 80.7% | UO-31 renal 70.3% | TK-10 renal 109% | ACHN renal 85.8% | CAKI-1 renal 76.5% | A498 renal 91% | CCRF-CEM leukemia 101% | MOLT-4 leukemia 103%
active: SN12C renal -63.4%

CCc1ccccc1-n1c(-c2ccc(OC)cc2)cc(-c2ccc(OC)cc2)c(C#N)c1=O
active: SNB-75 CNS 2.64%
inactive: HCT-15 colon 106% | HT29 colon 110% | SNB-19 CNS 33.7% | U251 CNS 60.9% | PC-3 prostate 89.5% | SK-MEL-5 melanoma 102% | UACC-62 melanoma 81.6% | LOX IMVI melanoma 95% | SK-MEL-28 melanoma 98.7% | SK-MEL-2 melanoma 90.2% | EKVX NSCLC 94.1% | SN12C renal 89.8% | UO-31 renal 88.3% | TK-10 renal 97.2% | ACHN renal 61.6% | CAKI-1 renal 77.9% | A498 renal 69.5% | CCRF-CEM leukemia 127% | MOLT-4 leukemia 133%
